{"source": "PubChem BioAssay (Tox21)", "note": "Values joined by “and” are separate entries in the source; they are usually repeats but may differ in a detail not shown here. Equal values may be shown once. Results filed as inconclusive are left out. A call without a number means that no potency is given here. Active and inactive are the calls of the source. Calls come from the whole dose curve; as a rule, active = well fitted cell-killing curve with a large enough effect in the repeat runs; inconclusive = weak or mixed curves; inactive = flat fitted curve, though single readings scatter. Potency is the fitted concentration of half-maximal effect."}
{"assay": "qHTS assay to identify small molecule antagonists of the estrogen related receptor (ERR) signaling pathway from Tox21 library - cell viability counter screen (AID 1224834); note: nearly all actives have a fitted effect of over 30% in size", "details": "ERR reporter cells viability, CellTiter-Fluor, 17.5 h; series mostly up to 92.4 µM", "source_text": "National Center for Advancing Translational Sciences [NCATS]\nNIH Chemical Genomics Center [NCGC]\nU.S. Environmental Protection Agency [EPA]\nNational Institutes of Environmental Health Sciences [NIEHS]\nNational Toxicology Program [NTP]\nU.S. Food and Drug Administration [FDA]\nEstrogen related receptors (ERRs), the first orphan nuclear receptors discovered, play an important role in the control of cellular energy metabolism. ERRs are required for high-energy production in response to the environmental challenges. ERR-alpha was also identified as an adverse marker for breast cancer progression; ERR-alpha-positive tumors have a poor prognosis. To screen and to identify environmental compounds that perturb the ERR signaling pathways could provide valuable information for potential therapeutic or preventive measures in the treatment of metabolic disease. To differentiate true ERR antagonists or agonist from cytotoxic substances, the assay is multiplexed with cell viability assay.\nTox21 Assay Protocol Summary:\nThe ERR cells were dispensed at 2,000 cells/5 ul/well in 1536-well white plates using a Multidrop dispenser. After the assay plates were incubated at a 37 C/5% CO2 incubator for 6 hours, 23 nL of compounds dissolved in DMSO, positive and negative controls or DMSO only was transferred to the assay plate by a pin tool. The plates were incubated at 37 C for 17.5 hours. 1 ul/well of CellTiter-Fluor reagent was added into the assay plates using a Flying Reagent Dispenser. After 30-minute incubation at 37 C/5% CO2, the fluorescence intensity in the plates was measured using a ViewLux plate reader."}
{"smiles": "CC(=O)[O][Sn]([c]1ccccc1)([c]1ccccc1)[c]1ccccc1", "Potency": "0.217 µM (active)"}
{"smiles": "C=CC(=O)[O][Sn]([CH2]CCC)([CH2]CCC)[CH2]CCC", "Potency": "3.06 µM (active)"}
{"smiles": "O=[N+]([O-])C(Br)Br", "Potency": "inactive"}
{"smiles": "Cc1cc2c3c(c1)C(c1ccccc1)=N[C@@H](NC(=O)c1ccncc1)C(=O)N3CC2", "Potency": "inactive"}
{"smiles": "CC(O)C(=O)[O][Hg][c]1ccccc1", "note": "(stereo not given)", "Potency": "4.33 µM (active)"}
{"smiles": "O=C(NC(=O)c1ccccc1Cl)Nc1ccc(OC(F)(F)F)cc1", "Potency": "inactive"}
{"smiles": "COP(=S)(NC(C)C)Oc1ccc(C)cc1[N+](=O)[O-]", "note": "(stereo not given)", "Potency": "inactive"}
{"smiles": "CC1CN1", "note": "(stereo not given)", "Potency": "inactive"}
{"smiles": "Cc1ccc2cc3c(ccc4ccccc43)c3c2c1CC3", "Potency": "inactive"}
{"smiles": "BrCC(Br)(Br)Br", "Potency": "inactive"}
{"smiles": "CC(C)C(Nc1ccc(C(F)(F)F)cc1Cl)C(=O)OC(C#N)c1cccc(Oc2ccccc2)c1", "note": "(stereo not given)", "Potency": "inactive"}
{"smiles": "O=c1[nH]c2cc(Cl)ccc2n1C1CCNCC1", "Potency": "inactive"}
{"smiles": "ClC1=C(Cl)[C@]2(Cl)[C@H]3[C@H]([C@@H]4C=C[C@H]3C4)[C@@]1(Cl)C2(Cl)Cl", "Potency": "inactive"}
{"smiles": "CCNS(=O)(=O)C(F)(F)C(F)(F)C(F)(F)C(F)(F)C(F)(F)C(F)(F)C(F)(F)C(F)(F)F", "Potency": "inactive"}
{"smiles": "COC(=O)C(C)N(C(=O)c1ccco1)c1c(C)cccc1C", "note": "(stereo not given)", "Potency": "inactive"}
{"smiles": "O=NN(CCO)CCO", "Potency": "inactive"}
{"smiles": "CCOC(=O)Cc1ccccc1", "Potency": "inactive"}
{"smiles": "C[C@@H]1CC2=CC(=O)CC[C@@H]2[C@H]2CC[C@@]3(C)[C@@H](CC[C@]3(C)O)[C@@H]21", "Potency": "inactive"}
{"smiles": "CC(C)C(Br)C(=O)NC(N)=O", "note": "(stereo not given)", "Potency": "inactive"}
{"smiles": "[O]=[Cr](=[O])([OH])[O][Cr](=[O])(=[O])[OH]", "Potency": "13.8 µM (active) and 24.3 µM (active)"}
{"smiles": "c1ccc2c(c1)cc1ccc3cccc4ccc2c1c34", "Potency": "inactive"}
{"smiles": "Brc1ccc(Oc2ccc(Br)cc2Br)c(Br)c1", "Potency": "inactive"}
{"smiles": "CC(=O)C(Cl)C(=O)N(C)C", "note": "(stereo not given)", "Potency": "inactive"}
{"smiles": "[Cl-].[Cl-].[Cl-].[Yb+3]", "Potency": "inactive"}
{"smiles": "CC1(C)[C@H](/C=C2\\CCSC2=O)[C@@H]1C(=O)OCc1coc(Cc2ccccc2)c1", "Potency": "inactive"}
{"smiles": "BrCCCBr", "Potency": "inactive"}
{"smiles": "[O-][Cl+3]([O-])([O-])O", "Potency": "inactive"}
{"smiles": "CCCCN(CCCC)C(=S)[S-].CCCCN(CCCC)C(=S)[S-].[Ni+2]", "Potency": "inactive"}
{"smiles": "Cc1ccc(C)c2ccccc12", "Potency": "inactive"}
{"smiles": "CC(C)=CC1C(C(=O)OC(C#N)c2cccc(Oc3ccccc3)c2)C1(C)C", "note": "(stereo not given)", "Potency": "inactive"}
{"smiles": "CN1C2CCC(C)(C)C1CC(OC(=O)C(O)(c1cccs1)c1cccs1)C2", "note": "(stereo not given)", "Potency": "inactive"}
{"smiles": "c1ccc2nc(N3CCNCC3)ccc2c1", "Potency": "inactive"}
{"smiles": "CCCN", "Potency": "inactive"}
{"smiles": "Brc1cccc(-c2ccccc2)c1", "Potency": "inactive"}
{"smiles": "CO/N=C(\\C(=O)OC)c1ccccc1CO/N=C(\\C)c1cccc(C(F)(F)F)c1", "Potency": "inactive"}
{"smiles": "CCN(CC)C(=S)S", "Potency": "54.9 µM (active) and 13.6 µM (active) and 24.3 µM (active)"}
{"smiles": "CCC[CH2][Sn]([CH2]CCC)([CH2]CCC)[O][Sn]([CH2]CCC)([CH2]CCC)[CH2]CCC", "Potency": "1.06 µM (active)"}
{"smiles": "CC(C)[C@@H](Nc1ccc(C(F)(F)F)cc1Cl)C(=O)OC(C#N)c1cccc(Oc2ccccc2)c1", "note": "(stereo not given in full)", "Potency": "inactive"}
{"smiles": "NC(=O)C(Cl)Cl", "Potency": "inactive"}
{"smiles": "O=C1C[C@@H]2OCC=C3CN4CC[C@]56c7ccccc7N1[C@H]5[C@H]2[C@H]3C[C@H]46", "Potency": "inactive"}
